High-throughput results from PubChem BioAssay.
Most compounds without a hit are left out; they make up all but 3.4% or so of the library.
TEAD-YAP inh: TEAD-YAP interaction inhibition. inhibition, % at 9.12 µM. HEK-TIYL cells, TEAD-Gal4/YAP UAS-luciferase luminescence. AID 1259422. 1.4% of 640,000 active; in the data active means inhibition above about 32%;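 further: 0% = median of test compound wells and 100% = reference inhibitor wells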
FBW7 act: activators of human E3 ligase FBW7; Q969H0; AlphaScreen FBW7–phospho-cyclin E peptide binding, activator screen; normalized activity (activation), % at 26.1 µM; 0.13% of 650,000 active; AID 1259310; in the data active means normalized activity above about 1.9%;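 further: purified mutant Fbw7 with reduced substrate affinity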
MITF primary: blocks human microphthalmia-associated transcription factor; AlphaScreen MITF homodimerization, bead proximity signal; inhibition, % at 2.6 µM; 0.91% of 650,000 active; in the data active means inhibition above about 50%;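 further: 0% = vehicle wells with protein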
GPR151 activ: activators of human GPR151; AID 1508602; 1% of 650,000 active; PathHunter beta-arrestin GPR151 cells, luminescence; activation, % at 11.2 µM; Q8TDV0; in the data active means activation above about 4.9%;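 further: 0% = median of compound wells and 100% = cells with positive control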
GPR151 confirm: confirmation of human GPR151 activators; shares compounds with GPR151 activ; GPR151 PathHunter beta-arrestin cells, luminescence, 90 min; % of EA-reagent control over plate median; activation, % at 11.2 µM; 6,700 tested, under 10 active; AID 1508609;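 active means mean percent activation across replicates above the confirmation screen cutoff of 4.91%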
GPR119 counter: GPR119 activation, counter-screen for GPR151 activators. shares compounds with GPR151 activ. 0.3% of 6,700 active. activation, % at 11.2 µM. GPR119 PathHunter beta-arrestin cells, luminescence, 90 min; 0 = compound-well median, 100 = enzyme-acceptor control;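 active means mean percent activation in the counterscreen above 29.09%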;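 further: counterscreen on off-target GPR119 to flag nonselective hits from the GPR151 activator screen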
Target sequence (Q8TDV5 whole entry, looked up): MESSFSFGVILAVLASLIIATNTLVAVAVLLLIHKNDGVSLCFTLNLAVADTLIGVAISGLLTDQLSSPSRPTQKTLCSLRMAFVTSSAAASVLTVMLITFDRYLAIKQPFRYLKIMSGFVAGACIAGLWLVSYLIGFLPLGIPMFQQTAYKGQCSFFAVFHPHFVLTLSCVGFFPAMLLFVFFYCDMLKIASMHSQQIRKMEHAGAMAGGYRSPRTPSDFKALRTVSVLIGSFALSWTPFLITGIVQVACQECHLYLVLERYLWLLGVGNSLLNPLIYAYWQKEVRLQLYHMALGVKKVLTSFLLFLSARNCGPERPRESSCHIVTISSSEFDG
* hit, by the source's call.

What do the screens show for `Cc1c(C(=O)Oc2ccc(C#N)cc2)sc2ncn(Cc3ccccc3F)c(=O)c12`?
TEAD-YAP inh: 0; FBW7 act: 0; MITF primary: 3; GPR151 activ: 2

What do the screens show for `O=C(Cc1n[nH]c(=O)c2ccccc12)Nc1ccccn1`?
TEAD-YAP inh: 0; FBW7 act: 0; MITF primary: 7; GPR151 activ: 5.4*; GPR151 confirm: 0; GPR119 counter: -7

What do the screens show for `Nc1nnc(SCC(=O)OCC(=O)Nc2ccc(Br)cc2)s1`?
TEAD-YAP inh: 16; FBW7 act: 0; MITF primary: 5; GPR151 activ: 0

What do the screens show for `COc1cccc(/C=C/C(=O)c2c(C)cc(C)[nH]c2=O)c1O`?
TEAD-YAP inh: 1; FBW7 act: 0; MITF primary: 2; GPR151 activ: 0

What do the screens show for `Cc1ccc(S(=O)(=O)NCCc2ccccc2)cc1C(N)=O`?
TEAD-YAP inh: 8; FBW7 act: 1; MITF primary: 8; GPR151 activ: -1

How did Nc1cc[n+](CC(=O)c2ccccc2)cc1 do in these assays?
TEAD-YAP inh: -12; FBW7 act: 0; MITF primary: -13; GPR151 activ: 7.1*; GPR151 confirm: 0; GPR119 counter: -6

Results for C[C@H]1NC(=O)[C@@H]2C[C@H](NCc3cn(C)nc3-c3ccccc3)CN2C1=O ?
TEAD-YAP inh: -10; FBW7 act: 0; MITF primary: 2; GPR151 activ: -1

What do the screens show for `O=C1/C(=C/c2ccc(Cl)cc2)Oc2c1ccc(O)c2CN1CCOCC1`?
TEAD-YAP inh: 2; FBW7 act: 0; MITF primary: 12; GPR151 activ: 1

Results for CC(=O)NS(=O)(=O)c1ccc(NC(=O)COc2ccc([N+](=O)[O-])cc2)cc1 ?
TEAD-YAP inh: 14; FBW7 act: 0; MITF primary: 0; GPR151 activ: 6.1*; GPR151 confirm: 0; GPR119 counter: 1

How did C=CCn1c(SCC(N)=O)nnc1-c1ccc(Br)cc1 do in these assays?
TEAD-YAP inh: 0; FBW7 act: 1; MITF primary: 19; GPR151 activ: 6.2*; GPR151 confirm: -1; GPR119 counter: -11

What do the screens show for `CCN(CC)c1nc(Nc2ccccc2)nc(Nc2cc(OC)c(OC)c(OC)c2)n1`?
TEAD-YAP inh: -1; FBW7 act: 0; MITF primary: 9; GPR151 activ: 0

Results for O=c1c2c(nc3nc(-c4ccccc4)[nH]n13)CCCC2 ?
TEAD-YAP inh: 9; FBW7 act: 0; MITF primary: 4; GPR151 activ: 5.7*; GPR151 confirm: -1; GPR119 counter: -8

Results for Cc1ccc(CNc2c(-c3ccccc3)c(=O)c2=O)cc1 ?
TEAD-YAP inh: -8; FBW7 act: 0; MITF primary: -1; GPR151 activ: -1

What do the screens show for `CCc1nn(CC(=O)OC(C)C)c(=O)c2cc3oc(C)cc3n12`?
TEAD-YAP inh: -19; FBW7 act: 0; MITF primary: 7; GPR151 activ: 5.4*; GPR151 confirm: -1; GPR119 counter: -6

How did O=[N+]([O-])c1ccc(N2CCN(c3ccccc3)CC2)c2ncccc12 do in these assays?
TEAD-YAP inh: 4; FBW7 act: 0; MITF primary: 3; GPR151 activ: 1

Results for O=S(=O)(CCc1ccccc1)NCC1(c2cccs2)CCCC1 ?
TEAD-YAP inh: 2; FBW7 act: 0; MITF primary: -3; GPR151 activ: 5.2*; GPR151 confirm: 0; GPR119 counter: 0

Results for COc1ccc(S(=O)(=O)Nc2ccccc2C(=O)NC(C)C)cc1OC ?
TEAD-YAP inh: 0; FBW7 act: 0; MITF primary: -2; GPR151 activ: 18*; GPR151 confirm: 0; GPR119 counter: 6

What do the screens show for `Cc1ccc(NC(=O)c2nn3c(c2Br)NC(c2cccs2)CC3C(F)(F)F)cc1C` (configuration not stated)?
TEAD-YAP inh: -1; FBW7 act: 0; MITF primary: 0; GPR151 activ: 7.1*; GPR151 confirm: 0; GPR119 counter: 0

Results for O=C(CCC(=O)NCc1ccco1)NCCN1CCOCC1 ?
TEAD-YAP inh: -22; FBW7 act: 0; MITF primary: -1; GPR151 activ: 0

Results for CCOC(=O)C1=CN(c2ccc(F)cc2)C=C(C(=O)OCC)C1c1cccc(C(F)(F)F)c1 ?
TEAD-YAP inh: -2; FBW7 act: 0; MITF primary: 1; GPR151 activ: 1

How did CN1CCN(C(=O)c2ccc(-c3nc(NCc4nc5ccccc5[nH]4)c4ncn(C5CCCCC5)c4n3)cc2)CC1 do in these assays?
TEAD-YAP inh: 5; FBW7 act: 0; MITF primary: 15; GPR151 activ: 0

Results for CC(C)N(CCNc1ncnc2nc(Nc3nccc4ccccc34)[nH]c12)C(C)C ?
TEAD-YAP inh: -3; FBW7 act: 0; MITF primary: 9; GPR151 activ: 6.1*; GPR151 confirm: 0; GPR119 counter: -5

What do the screens show for `C=CCNC(=O)COc1c(C)cc(Br)cc1C`?
TEAD-YAP inh: 1; FBW7 act: 0; MITF primary: -10; GPR151 activ: 12*; GPR151 confirm: 0; GPR119 counter: 2

How did O=C1c2ccccc2C(=O)N1c1ccc(N2C(=O)c3ccccc3C2=O)c(Cl)c1 do in these assays?
TEAD-YAP inh: 1; FBW7 act: 0; MITF primary: 2; GPR151 activ: -1

How did NNc1nc(N2CCOCC2)nc(N(c2ccccc2)c2ccccc2)n1 do in these assays?
TEAD-YAP inh: 8; FBW7 act: 0; MITF primary: 10; GPR151 activ: 9.0*; GPR151 confirm: 0; GPR119 counter: 6

How did COc1ccc(S(=O)(=O)Nc2ccc(Cl)cc2)cc1I do in these assays?
TEAD-YAP inh: 9; FBW7 act: 0; MITF primary: 2; GPR151 activ: 19*; GPR151 confirm: 0; GPR119 counter: 6

What do the screens show for `COc1ccccc1Cc1noc(-c2cc(Cl)ccc2OC)n1`?
TEAD-YAP inh: 1; FBW7 act: 0; MITF primary: 7; GPR151 activ: 6.3*; GPR151 confirm: 0; GPR119 counter: -3

Results for O=C(Cn1cc(/C=C/c2nc(O)c([N+](=O)[O-])c(=O)[nH]2)c2ccccc21)Nc1ccc(F)cc1 ?
TEAD-YAP inh: 9; FBW7 act: 0; MITF primary: 14; GPR151 activ: 5.5*; GPR151 confirm: 0; GPR119 counter: 2

How did O=c1[nH]c(O)c(C=Nc2ccc(F)c(F)c2)c(=O)[nH]1 do in these assays?
TEAD-YAP inh: 0; FBW7 act: -1; MITF primary: -5; GPR151 activ: 13*; GPR151 confirm: 0; GPR119 counter: 6
